Results on 15 sequences are retold here after the OligoGym collection.
Also: reference of the scale not given here.

The target of the assay is ACYP1. The assay is described as follows: pooled miR-30 sensor sort-seq; sequence = guide strand. As to conditions: shRNA.
Sequence TTCATTGTTGAAGTTTGCTTTG returned a sensor-assay potency score (higher = more potent) of -0.707. The result for TATTAACACACAATAGTTCTAT reads 0.336. For TCATTGTTGAAGTTTGCTTTGT the value was -0.429; for TTAGATTTGTGTACAGTGGTAA, 0.61; for TGTCCTTGCACTGTGCCCCGGT, 0.12. For TTCATAATCCACTGATATCAGG the value was -1.09; for TAATATTAACACACAATAGTTC, -0.41.

On to AAAAATTTCATAATCCACTGAT, for which the sensor-assay potency score (higher = more potent) was 0.598. For TCCAACTTCAAGATGACTTTTT the value was -1.37. The result for TCTTGTTTCAAGCCATTCCTGC reads -0.475. For TTTGCTTTGTCGATGTGTGATT the value was -0.219. As to TGTGTGATTTAGGACTTCCTCT, the sensor-assay potency score (higher = more potent) was -0.445. TAGGACTTCCTCTTGTTTCAAG gave a sensor-assay potency score (higher = more potent) of -0.653. The result for ATAACTTATTGACTAATGCTAA reads -0.709; that for TAACTTATTGACTAATGCTAAT, -1.36.
